Source: PubChem (National Center for Advancing Translational Sciences (NCATS))
Sampled rows, rich in hits. Any-hit rate of the full collection: about 21%.
Shiga toxin inh: inhibitors of Shiga toxin in Vero cells; 9.2% of 290,000 active; inhibition, % at 38.7 µM; Vero cells, Shiga toxin protein synthesis inhibition reporter; in the data active means inhibition mostly above about 28%, no sharp cut-off; inactive means mostly below about 43%; further: 0% is about no effect
HCMV antiviral: human cytomegalovirus inhibition; AID 1259415; 4.5% of 410,000 active; HFF cells, HCMV-luciferase reporter, 72 h; stronger effect = lower value; activity change, negative = inhibition, % at 57.5 µM; in the data active means activity change below about -60%; inconclusive means no clear call, values can overlap the other calls; inactive means above about -39%; further: on the % scale 0 is the no-effect control and ±100 the full control effect
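Cell-based, HFFs, 1000 cells/well, 16 h 37C; cpds in DMSO + HCMV-luc, MOI 1 PFU/cell; 72 h 37C; OneGlo luminescence after 5 min RT; norm. to buffer vs Salinomycin 10uM.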
HCV inh: inhibitors of hepatitis C virus infection; Potency, µM (doses to about 41.8 µM), inactives show top-dose activity change, negative = inhibition, most hits filed as inhibitors; Huh7.5.1 HCVcc-Cre infection, luciferase reporter, 44 h; AID 651820; 3.4% of 340,000 active; further: potency means the concentration at half of the fitted maximal effect; on the % scale 0 is the no-effect control and ±100 the full control effect
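Cells (1,000/well) were plated 4 h before compound, then infected with HCVcc-Cre virus (~0.5 moi). After 44 h further culture, infection was read as luciferase luminescence following a 15 min substrate incubation at room temperature.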
Pf growth 48h: P. falciparum growth inhibition at 48 hours (one generation); P. falciparum luciferase growth in erythrocytes, 48 h; Potency, µM (top dose mostly 28.7 µM), for the others: at the highest dose activity change, negative = inhibition, most hits filed as inhibitors; 5.9% of 310,000 active; AID 504832; further: potency means the concentration at half of the fitted maximal effect; on the % scale 0 is the no-effect control and ±100 the full control effect
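Firefly luciferase activity from engineered P. falciparum reports growth; inhibitors lower the luminescent signal. Cultures contained 2% hematocrit erythrocytes at 0.1% final parasitemia.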
Pf growth 96h: P. falciparum growth inhibition at 96 hour, primary screen for plastid delayed-death inhibitors | P. falciparum luciferase reporter growth, 96 h | Potency, µM (highest dose often 28.7 µM), inactives show at the top dose activity change, negative = inhibition, actives largely listed as inhibitors | 6.9% of 320,000 active; further: potency means the concentration at half of the fitted maximal effect; on the % scale 0 is the no-effect control and ±100 the full control effect
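Luminescence readout: decreased luciferase signal marks inhibited growth of reporter-expressing P. falciparum in infected red cells (2% hematocrit, 0.05% parasitemia final), exposed to compound two generations (96 h, 37 C, 5% CO2).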
CHX counter: counter-screen for Shiga toxin inhibitors: cycloheximide protein synthesis inhibition | cell reporter, cycloheximide protein synthesis inhibition counterscreen | max response, % | AID 2314 | 12% of 300,000 active; in the data active means max response mostly above about 13%, no sharp cut-off; inactive means mostly below about 14%; further: read at 38.3 µM for the half of the compounds with a filed dose; 0% is about no effect
* hit, by the source's call; i = inactive; u = inconclusive; x = not tested or not shown; [ ] = dose if it differs, or a comment. Unless noted, the call rests on the fitted dose curve; in most records, active means well fitted inhibition curve with a large enough effect; inconclusive means small, poorly fitted or top-dose-only effect, or another doubt; inactive means no such curve, though single readings can be large or run the other way.

SMILES | Shiga toxin inh | HCMV antiviral | HCV inh | Pf growth 48h | Pf growth 96h | CHX counter
O=C1NC[C@H](Cc2ccccc2)N(CC2CCN(CCCC3CCCC3)CC2)C1=O | x | -33 | 8% | x | x | x
CCOc1ncccc1C(=O)Nc1cc(S(=O)(=O)N2CCCCC2)ccc1C | x | 2 | -1% | 12µM* | 9.3µM* | x
O=S(=O)(Nc1ccccc1N1CCCCC1)c1ccc(F)cc1F | 16 | u | -2% | 0% | u | -5
Cc1ccc(C(=O)OCC(=O)NC2CCCCC2)cc1S(=O)(=O)N1CCCCC1 | x | u | -5% | u | u | x
COc1ccc(NC(=O)CNCc2ccc(Cl)cc2)cc1S(=O)(=O)N1CCOCC1 | x | -11 | 0% | x | x | x
O=C(Nc1ccc(OC(F)F)c(Cl)c1)c1ccccn1 | 94* | 100 | -8% | 186% | i | 41*
COc1ccc(-c2nc(SCC(=O)c3ccc(OC)c(Br)c3)n[nH]2)cc1 | x | 3 | x | x | x | x
Cc1cc(C(=O)N/N=C/c2ccccc2)c(C)o1 | 68* | 43 | -3% | 86% | 107% | 58*
Cc1ccccc1C(=O)NC1CC2CCCC(C1)N2CC(C)C (centres undefined) | x | 1 | x | x | x | x
COc1ccc(Cl)cc1-n1nnc(-c2nsc(NC(=O)c3ccccc3Cl)n2)c1C | x | -11 | x | x | x | x
COc1ccc(Oc2c(OC)cc([N+](=O)[O-])c3ncccc23)cc1 | x | 4 | -24% | x | x | x
Cc1cc(NC(=O)c2ccccc2)ccc1NC(=O)Cc1ccccc1 | x | -24 | 2% | -12% | 4.1µM* | -2
Cc1ccnc(NC(=O)c2cccc(NC(=O)CC3SC(N4CCCCC4)=NC3=O)c2)c1 (centres undefined) | x | 12 | -7% | u | 8.3µM* | x
COc1ccccc1C1(CC(=O)Nc2nccs2)CCOC(C(C)C)C1 (centres undefined) | 12 | -21 | u | u | 13µM* | 1
c1ccc2c(c1)C1=NCCN1c1ccccc1-2 | x | -103* | x | x | x | x
COc1ccccc1NC(=O)CCC(=O)c1ccc(-c2ccccc2)cc1 | -5 | -18 | -7% | 18% | 65% | 11
O=C(NC1C(=O)NNC1c1ccc(Cl)cc1)c1ccc(F)cc1 (centres undefined) | -2 | -37 | 6% | 9% | -22% | 2
Cc1ccc(NCC(=O)N/N=C\c2ccc[nH]2)cc1 | 9 | -29 | 14µM* | 2% | 1% | -1
COc1ccc(CNC(=O)C(c2cccs2)N(Cc2ccco2)C(=O)Cc2cccs2)cc1 (centres undefined) | 10 | -19 | u | 13µM* | 13% | -1
O=C1CC(NCCc2ccccc2)C(=O)N1CCc1ccccc1 (centres undefined) | -6 | -28 | 4% | -3% | 23% | 6
CCOC(=O)N1CCc2c(sc(NCc3ccc(N(C)C)cc3)c2C(=O)Nc2ccc(OC)cc2)C1 | x | -65* | x | x | x | x
CCOc1ccccc1C(=O)NC1CC2CCCC(C1)N2Cc1nnnn1Cc1ccco1 (centres undefined) | 48 | u | u | 12µM* | u | -2
COc1cc(Cl)ccc1OCc1cc(C(=O)N(C)Cc2cccc3cnccc23)no1 | 70* | u | 8.9µM* | u | 8% | 61*
O=c1[nH]c(Nc2nc3ccccc3o2)nc2c1CCCC2 | 76* | -99* | -11% | -15% | 10% | 39*
O=C1C=CN(C2OC(CO)C(O)C2O)C(=O)C1 (centres undefined) | x | -73* | x | x | x | x
SMILES | Shiga toxin inh | HCMV antiviral | HCV inh | Pf growth 48h | Pf growth 96h | CHX counter
CC(C)(C)c1ccc(C(=O)Nc2cc(-c3nc4ccccc4o3)ccc2Cl)cc1 | x | -3 | x | x | x | x
CCOC(=O)c1ccc(N2C(=O)c3[nH]nc(-c4ccc(OC)cc4)c3C2c2ccc(C)cc2)cc1 (centres undefined) | x | -83* | x | x | x | x
Cc1ccc2nc(N)nnc2c1 | x | -24 | x | x | x | x
O=C(CSc1ccc([N+](=O)[O-])cc1)c1ccccc1 | x | -73* | 33% | x | x | x
O=S(=O)(c1ccccc1)C1(C2CC(c3ccccc3)=NO2)CC(O)C1 (centres undefined) | 15 | -24 | -14% | 35% | u | 12*
COc1cccc(NC(=O)CNCc2ccccc2)c1 | 62* | 28 | u | 33% | 16% | 29*
COc1ccccc1N1CCN(Cc2cccc(OC)c2O)CC1 | 1 | 15 | -21% | 7.4µM* | u | 0
Cc1nc(N)ncc1CCC1OCCO1 | x | -21 | x | x | x | x
CN(C(=O)COC(=O)c1ccc2ccccc2n1)C1CCS(=O)(=O)C1 (centres undefined) | -8 | 53 | 16% | 6% | 30% | 1
Cc1cc(C)c(C#N)c(OCC(=O)c2ccccc2)n1 | 35 | 27 | -8% | u | 18% | 39*
CCOC(=O)CNC(=O)CSc1ccc(-c2nc3ccccc3[nH]2)cn1 | 5 | -23 | 15% | 28% | 35% | 3
CCOC(=O)/C(=N\Nc1ccccc1Cl)N1CCN(Cc2ccccc2)CC1 | -13 | -19 | 9% | -25% | u | 21*
COc1ccc(NC(=O)c2oc3ccccc3c2NC(=O)Cc2cccs2)c(OC)c1 | x | -26 | x | x | x | x
CCCCOc1cccc(C2c3c(-c4cc(C)ccc4O)n[nH]c3C(=O)N2CCOC)c1 (centres undefined) | x | -39 | x | x | x | x
O=C(Nc1cc(Cl)cc(Cl)c1)C1CCC(=O)N1Cc1ccccc1Cl (centres undefined) | -17 | -36 | 0% | 9.3µM* | u | -1
COc1ccc(S(=O)(=O)N2CCN(CC(=O)NC3CC3)CC2)cc1 | -5 | 3 | 12% | 75% | u | -2
COc1cccc(NC(=O)[C@@H]2CCCN2C(=O)[C@@H]2Cc3ccccc3CN2C(=O)OC(C)(C)C)c1 | 52 | 32 | 0% | u | u | 20*
O=S(=O)(NCCCc1ccccc1)c1ccc(Cl)cc1 | -4 | 16 | 7% | 6% | 9.3µM* | -1
O=S1(=O)N[C@H](Cc2ccccc2)COc2cccc(F)c21 | x | -22 | x | x | x | x
CC1CC2CCCC(O)=C2C(=O)O1 (centres undefined) | x | -61* | 11% | x | x | x
CCc1cc(=O)oc2c(CN3CCCC3)c(O)c(Cl)cc12 | -10 | 5 | 19% | 17% | x | -2
C=CCN(c1ccccc1)S(=O)(=O)c1cccc(C(=O)Nc2nnc(SCC)s2)c1 | -7 | -62* | -6% | 4% | u | 8
CC(C)(C)C(=O)NC1CC(=O)N(c2ccc3c(c2)OCCO3)C1 (centres undefined) | x | -19 | x | x | x | x
CCOC(=O)c1c(NC(=O)CCS(=O)(=O)c2ccccc2)sc2c1CC(C)(C)NC2(C)C | -10 | 13 | 1% | -20% | u | 5
COc1ccc(S(=O)(=O)N2CCC3(CC2)OCCN3S(=O)(=O)c2ccc(C)cc2)cc1OC | x | -14 | 29% | -2% | 7% | x
COc1ccc(S(=O)(=O)N(C)c2ccc(OC(=O)C(C)Oc3ccc(F)cc3)cc2)cc1 (centres undefined) | x | -10 | -15%[8.37 µM] | 9% | 22% | x
O=c1c2sccc2n(Cc2cc(=O)n3ccccc3n2)c(=O)n1-c1cc(F)ccc1F | x | 2 | x | x | x | x
Cc1nc(SCC(=O)N2CCc3ccccc32)n[nH]1 | 41 | 33 | -10% | 0% | u | 33*
Cc1cc(C)c(NC(=O)Cn2c(=O)n(CCC(C)C)c(=O)c3cccnc32)c(C)c1 | x | 8 | x | x | x | x
O=C(Nc1nc2c(F)c(F)c(F)cc2s1)c1ccco1 | 103* | 73 | 2% | 62% | 67% | 29*
